According to the supplement of paper PMC10037445:
Over roughly 2,900 compounds, “NF-kB SEAP reporter activity, fold change vs agonist alone” has its median near 0.99; the highest 2% begin near 2.6. Only a selection was taken, and the highest values are over-represented in it overall.

Columns and labels:
[1] = tested on: RAW-Dual; experiment: NF-kB SEAP reporter activity, fold change vs agonist alone; higher = enhanced NF-kB activity
Outline: (§1)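 Reporter activity is given as fold change relative to agonist-alone wells. To measure it, 50 nL of library stock was pin-tooled onto RAW-Dual macrophages (50,000 cells/well, DMEM, 384-well plates), a PRR agonist followed 1 h later, and cells stayed at 37 °C, 5% CO2. Twenty hours on, supernatant was assayed for IRF (QuantiLuc luminescence) and NF-κB (QuantiBlue, 620 nm absorbance), and wells under 70% of agonist-control IncuCyte confluency in both mask sets were marked cytotoxic.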

[2] = tested on: RAW-Dual; experiment: NF-kB SEAP reporter activity, fold change vs agonist alone; cytotoxicity flag (confluency mask): not cytotoxic; higher = enhanced NF-kB activity
Outline: as §1

[3] = tested on: RAW-Dual; experiment: NF-kB SEAP reporter activity, fold change vs agonist alone; cytotoxicity flag (confluency mask): cytotoxic (confluency <70% of control); higher = enhanced NF-kB activity
Outline: as §1

[4] = library stock concentration (final ~1000-fold dilution): 10 mM, cytotoxicity flag (confluency mask): not cytotoxic, agonist: Imiquimod (TLR7) […]
[5] = library stock concentration (final ~1000-fold dilution): 10 mM, cytotoxicity flag (confluency mask): not cytotoxic, agonist: MPLA (TLR4) […]
[6] = agonist: ODN 1826 (TLR9) 0.5 ug/mL
[7] = agonist: Pam2CSK4 (TLR2/6) 0.1 ug/mL
[8] = agonist: Pam3CSK4 (TLR2/1) 0.1 ug/mL
[9] = library stock concentration (final ~1000-fold dilution): 10 mM, cytotoxicity flag (confluency mask): cytotoxic (confluency <70% of control), agonist: MPLA (TLR4) […]
[10] = library stock concentration (final ~1000-fold dilution): 10 mM, cytotoxicity flag (confluency mask): cytotoxic (confluency <70% of control), agonist: Imiquimod (TLR7) […]

## CCCCCCCCCC(=O)NC(Cc1c[nH]c2ccccc12)C(=O)NC(CC(N)=O)C(=O)NC(CC(=O)O)C(=O)NC1C(=O)NCC(=O)NC(CCCN)C(=O)NC(CC(=O)O)C(=O)NC(C)C(=O)NC(CC(=O)O)C(=O)NCC(=O)NC(CO)C(=O)NC(C(C)CC(=O)O)C(=O)NC(CC(=O)c2ccccc2N)C(=O)OC1C (configuration not stated)
[1]; [4]
  NF-kB SEAP reporter activity: 0.826
[1]; [5]
  NF-kB SEAP reporter activity: 0.855

## CC(=O)OC(CC=C(C)C)C1=CC(=O)c2c(O)ccc(O)c2C1=O (configuration not stated)
[1]; library stock concentration (final ~1000-fold dilution): 2 mM, cytotoxicity flag (confluency mask): not cytotoxic, agonist: Imiquimod (TLR7) […]
  NF-kB SEAP reporter activity: 0.978
[1]; library stock concentration (final ~1000-fold dilution): 2 mM, cytotoxicity flag (confluency mask): not cytotoxic, agonist: MPLA (TLR4) […]
  NF-kB SEAP reporter activity: 0.978

## CC(=O)OC(CC=C(C)C)C1=CC(=O)c2c(O)ccc(O)c2C1=O (configuration not stated) (library stock concentration (final ~1000-fold dilution): 2 mM)
[2]; agonist: LPS (TLR4) 0.1 ug/mL
  NF-kB SEAP reporter activity: 0.479
[2]; [6]
  NF-kB SEAP reporter activity: 0.647
[2]; [7]
  NF-kB SEAP reporter activity: 0.257
[2]; [8]
  NF-kB SEAP reporter activity: 0.408

## O=c1cc(-c2ccccc2)oc2c1ccc1ccccc12 (library stock concentration (final ~1000-fold dilution): 10 mM)
[2]; agonist: LPS (TLR4) 0.1 ug/mL
  NF-kB SEAP reporter activity: 0.691
[2]; [6]
  NF-kB SEAP reporter activity: 0.933
[2]; [7]
  NF-kB SEAP reporter activity: 0.846
[2]; [8]
  NF-kB SEAP reporter activity: 0.982

## O=c1cc(-c2ccccc2)oc2c1ccc1ccccc12
[1]; [5]
  NF-kB SEAP reporter activity: 1.2

## C#CCNC1CCc2ccccc21 (configuration not stated) (library stock concentration (final ~1000-fold dilution): 10 mM)
[2]; agonist: LPS (TLR4) 0.1 ug/mL
  NF-kB SEAP reporter activity: 1.06
[2]; [6]
  NF-kB SEAP reporter activity: 0.931
[2]; [7]
  NF-kB SEAP reporter activity: 1.04
[2]; [8]
  NF-kB SEAP reporter activity: 1.08

## C#CCNC1CCc2ccccc21 (configuration not stated)
[1]; [4]
  NF-kB SEAP reporter activity: 0.916
[1]; [5]
  NF-kB SEAP reporter activity: 1.14

## O=C1Nc2ccc(Cl)cc2C(C#CC2CC2)(C(F)(F)F)O1 (configuration not stated)
[1]; [9]
  NF-kB SEAP reporter activity: 0.748

## O=C1Nc2ccc(Cl)cc2C(C#CC2CC2)(C(F)(F)F)O1 (configuration not stated) (library stock concentration (final ~1000-fold dilution): 10 mM)
[3]; agonist: LPS (TLR4) 0.1 ug/mL
  NF-kB SEAP reporter activity: 0.632
[3]; [6]
  NF-kB SEAP reporter activity: 0.547
[3]; [7]
  NF-kB SEAP reporter activity: 0.614
[3]; [8]
  NF-kB SEAP reporter activity: 0.542

## CCCC(NC1CCc2cc(F)cc(F)c2C1)C(=O)Nc1cn(C(C)(C)CNCC(C)(C)C)cn1 (configuration not stated)
[1]; [4]
  NF-kB SEAP reporter activity: 0.373
[1]; [5]
  NF-kB SEAP reporter activity: 0.669

## CCCC(NC1CCc2cc(F)cc(F)c2C1)C(=O)Nc1cn(C(C)(C)CNCC(C)(C)C)cn1 (configuration not stated) (library stock concentration (final ~1000-fold dilution): 10 mM)
[2]; agonist: LPS (TLR4) 0.1 ug/mL
  NF-kB SEAP reporter activity: 0.636
[2]; [6]
  NF-kB SEAP reporter activity: 0.316
[2]; [7]
  NF-kB SEAP reporter activity: 0.723
[2]; [8]
  NF-kB SEAP reporter activity: 0.298

## CC(=O)NC(CC(C)C)C(=O)NC(CC(C)C)C(=O)NC(C=O)CCCNC(=N)N (configuration not stated)
[1]; [4]
  NF-kB SEAP reporter activity: 0.983
[1]; [5]
  NF-kB SEAP reporter activity: 1.09

## CC(=O)NC(CC(C)C)C(=O)NC(CC(C)C)C(=O)NC(C=O)CCCNC(=N)N (configuration not stated) (library stock concentration (final ~1000-fold dilution): 10 mM)
[2]; agonist: LPS (TLR4) 0.1 ug/mL
  NF-kB SEAP reporter activity: 1.01
[2]; [6]
  NF-kB SEAP reporter activity: 1.02
[2]; [7]
  NF-kB SEAP reporter activity: 1.08
[2]; [8]
  NF-kB SEAP reporter activity: 1.15

## CN1C2=C3N=c4ccccc4=C3CCN2C(=O)c2ccccc21 (library stock concentration (final ~1000-fold dilution): 10 mM)
[2]; agonist: LPS (TLR4) 0.1 ug/mL
  NF-kB SEAP reporter activity: 1.05
[2]; [6]
  NF-kB SEAP reporter activity: 0.339
[2]; [7]
  NF-kB SEAP reporter activity: 0.824
[2]; [8]
  NF-kB SEAP reporter activity: 1.1

## CN1C2=C3N=c4ccccc4=C3CCN2C(=O)c2ccccc21
[1]; [4]
  NF-kB SEAP reporter activity: 1.62
[1]; [5]
  NF-kB SEAP reporter activity: 1.83

## Cc1cc2c(C(N)=O)cccc2n1-c1nc2c(c(NCc3ccccc3)n1)COCC2 (library stock concentration (final ~1000-fold dilution): 10 mM)
[3]; agonist: LPS (TLR4) 0.1 ug/mL
  NF-kB SEAP reporter activity: 0.298
[3]; [6]
  NF-kB SEAP reporter activity: 0.325
[3]; [7]
  NF-kB SEAP reporter activity: 0.0795
[3]; [8]
  NF-kB SEAP reporter activity: 0.159

## Cc1cc2c(C(N)=O)cccc2n1-c1nc2c(c(NCc3ccccc3)n1)COCC2
[1]; [10]
  NF-kB SEAP reporter activity: 0.297
[1]; [9]
  NF-kB SEAP reporter activity: 0.302

## CC(C)=CCC[C@](C)(O)[C@H]1CC[C@]2(C)[C@@H]3CCC4C(C)(C)[C@@H](O)CC[C@]4(C)[C@H]3C[C@@H](O)[C@@]12C (some centres not stated) (library stock concentration (final ~1000-fold dilution): 10 mM)
[2]; agonist: LPS (TLR4) 0.1 ug/mL
  NF-kB SEAP reporter activity: 1.41
[2]; [6]
  NF-kB SEAP reporter activity: 0.693
[2]; [7]
  NF-kB SEAP reporter activity: 0.848
[2]; [8]
  NF-kB SEAP reporter activity: 0.882

## CC(C)=CCC[C@](C)(O)[C@H]1CC[C@]2(C)[C@@H]3CCC4C(C)(C)[C@@H](O)CC[C@]4(C)[C@H]3C[C@@H](O)[C@@]12C (some centres not stated)
[1]; [4]
  NF-kB SEAP reporter activity: 0.934
[1]; [5]
  NF-kB SEAP reporter activity: 1.14

## O=c1cc(-c2ccc(O)cc2)oc2c(C3OCC(O)C(O)C3O)c(O)c(C3OC(CO)C(O)C(O)C3O)c(O)c12 (configuration not stated)
[1]; [4]
  NF-kB SEAP reporter activity: 1.02
[1]; [5]
  NF-kB SEAP reporter activity: 1.05

## O=c1cc(-c2ccc(O)cc2)oc2c(C3OCC(O)C(O)C3O)c(O)c(C3OC(CO)C(O)C(O)C3O)c(O)c12 (configuration not stated) (library stock concentration (final ~1000-fold dilution): 10 mM)
[2]; agonist: LPS (TLR4) 0.1 ug/mL
  NF-kB SEAP reporter activity: 1.45
[2]; [6]
  NF-kB SEAP reporter activity: 1.03
[2]; [7]
  NF-kB SEAP reporter activity: 1.08
[2]; [8]
  NF-kB SEAP reporter activity: 1.08

## CCn1cc(-c2cccc(C(F)(F)F)c2)c2sc(C(=N)NC3CCS(=O)(=O)CC3)cc2c1=O
[1]; [10]
  NF-kB SEAP reporter activity: 1.33
[1]; [9]
  NF-kB SEAP reporter activity: 2.16

## CCn1cc(-c2cccc(C(F)(F)F)c2)c2sc(C(=N)NC3CCS(=O)(=O)CC3)cc2c1=O (library stock concentration (final ~1000-fold dilution): 10 mM)
[3]; agonist: LPS (TLR4) 0.1 ug/mL
  NF-kB SEAP reporter activity: 3.13
[3]; [6]
  NF-kB SEAP reporter activity: 0.721
[3]; [7]
  NF-kB SEAP reporter activity: 1.15
[3]; [8]
  NF-kB SEAP reporter activity: 1.12

## CCCNC(=O)C1OC1C(=O)NC(C(=O)N1CCCC1C(=O)OC)C(C)CC (configuration not stated) (library stock concentration (final ~1000-fold dilution): 10 mM)
[2]; agonist: LPS (TLR4) 0.1 ug/mL
  NF-kB SEAP reporter activity: 1.06
[2]; [6]
  NF-kB SEAP reporter activity: 0.881
[2]; [7]
  NF-kB SEAP reporter activity: 0.854
[2]; [8]
  NF-kB SEAP reporter activity: 0.799

## CCCNC(=O)C1OC1C(=O)NC(C(=O)N1CCCC1C(=O)OC)C(C)CC (configuration not stated)
[1]; [4]
  NF-kB SEAP reporter activity: 0.821
[1]; [5]
  NF-kB SEAP reporter activity: 1.04
